AmpC no deterg – AmpC beta-lactamase inhibition without detergent. AmpC nitrocefin hydrolysis, absorbance 480 nm, 0.0001% Triton. Potency, µM (doses to about 57.1 µM), hits mostly inhibitors. 0.52% of 330,000 active. AID 485341; also: nearly all actives have a fitted effect of over 20% in size
Target sequence (P00811 whole entry, looked up): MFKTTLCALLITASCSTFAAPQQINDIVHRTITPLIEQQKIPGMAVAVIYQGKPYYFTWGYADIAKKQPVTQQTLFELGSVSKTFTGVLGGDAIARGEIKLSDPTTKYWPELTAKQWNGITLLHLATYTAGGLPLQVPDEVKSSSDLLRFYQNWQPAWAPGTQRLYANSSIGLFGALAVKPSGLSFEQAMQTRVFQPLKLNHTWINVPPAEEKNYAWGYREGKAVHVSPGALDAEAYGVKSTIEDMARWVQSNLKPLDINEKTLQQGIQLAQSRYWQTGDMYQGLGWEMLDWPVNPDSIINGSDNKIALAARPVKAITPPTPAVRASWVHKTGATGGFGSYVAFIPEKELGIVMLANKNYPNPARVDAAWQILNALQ
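20 mM phosphate pH 7.0 + 0.01% (detergent screen) or 0.0001% Triton X-100; 5.3 nM AmpC reagent; cpd preinc 15 min RT; nitrocefin (800 uM stock) to start; A480 q20 s × 4 min; Activity was normalised to no-enzyme and no-compound control wells.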
HCV inhibitor – inhibitors of hepatitis C virus infection; Huh7.5.1 HCVcc-Cre infection, luciferase reporter, 44 h; 3.4% of 340,000 active; Potency, µM (series often up to 41.8 µM), usual class: inhibitors; AID 651820
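Cells (1,000/well) were plated 4 h before compound, then infected with HCVcc-Cre virus (~0.5 moi). After 44 h further culture, infection was read as luciferase luminescence following a 15 min substrate incubation at room temperature.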
AmpC detergent – AmpC beta-lactamase inhibition with detergent present | 0.041% of 370,000 active | P00811 | Potency, µM (doses to about 114 µM), hits mostly inhibitors | AmpC hydrolysis of nitrocefin, absorbance 480 nm, 0.01% Triton; also: nearly all actives have a fitted effect of over 25% in size
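AmpC (5.3 nM in the dispensed reagent) in 20 mM phosphate pH 7.0 with 0.01% (detergent screen) or 0.0001% Triton X-100 was preincubated with compounds for 15 min at room temperature. Nitrocefin was then added from an 800 uM solution, and hydrolysis was followed at 480 nm.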
HCMV antiviral – human cytomegalovirus inhibition; HFF cells, HCMV-luciferase reporter, 72 h; stronger effect = lower value; activity change, negative = inhibition, % at 57.5 µM; 4.5% of 410,000 active; AID 1259415; in the data active = activity change below about -60%; inconclusive = no clear call, values can overlap the other calls; inactive = above about -39%
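Steps: HFFs plated, 16 h 37C; compounds added; HCMV-luciferase added to MOI 1 PFU/cell; 72 h 37C; OneGlo reagent, 5 min room temperature; luminescence read, normalized to controls.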
FMDV inh – blocks foot and mouth disease virus. Potency, µM (series often up to 57.9 µM), actives largely listed as inhibitors. 1.2% of 410,000 active. AID 1159524. FMDV antiviral cell-based qHTS; calls by dose curve; tested in HEK293T cells; also: read-out not given here; nearly all actives have a fitted effect of over 45% in size
Of the large screens only hits and unclear results are named; the others gave an inactive call; ! = a repeat was not active. A selection: hits, their analogues and other compounds. The true share with any hit is near 7.3%. Unless noted, calls follow the shape of the dose curve; as a rule, active = well fitted curve in the direction sought with a large enough effect; inconclusive = small, poorly fitted or top-dose-only effect, or another doubt; inactive = no such curve, though single readings can be large; an effect the other way counts as inactive or inconclusive.

CC(=O)N1CCN(c2ccc(NC(=O)c3cccc(Cl)c3Cl)cc2)CC1	none
CCOC(=O)C1=CNS(=O)(=O)NC1c1ccc2ccccc2c1 (stereo unspecified)	HCV inhibitor 6.3µM (no result: AmpC detergent)
COc1ccc2cc(Br)ccc2c1CC(=O)NC1CC(C)(C)NC(C)(C)C1	HCV inhibitor 11.2µM
CCCC(=O)Nc1nnc(SCC)s1	none
COc1cccc(NC(=O)c2ccc(CN3CCc4ccccc4C3)cc2)c1	HCV inhibitor 1µM, AmpC detergent inconclusive, HCMV antiviral inconclusive
CCc1ccc(-n2nc(CO)c(C(=O)NCc3cccs3)n2)cc1	none (no result: AmpC no deterg, HCV inhibitor)
O=C1c2ccccc2NC(c2ccco2)N1/N=C/c1ccco1 (stereo unspecified)	none
N#Cc1cccc(NC(=O)CCNS(=O)(=O)c2ccc3c(c2)CCN3C(=O)C2CC2)c1	none (no result: AmpC no deterg, HCV inhibitor)
S=C(NCc1cccs1)Nc1ccccc1Cl	none
COC(=O)c1cc(S(=O)(=O)N2CCN(c3cccc(OC)c3)CC2)cn1C	HCMV antiviral inconclusive
O=C(Nc1c(-c2ccccc2)[nH][nH]c1=O)c1ccccc1	none (no result: AmpC no deterg, HCV inhibitor, AmpC detergent)
Cc1ccc(C(=O)Nc2cccc(S(=O)(=O)N3CCCCC3)c2)cc1S(=O)(=O)N1CCOCC1	HCV inhibitor 8.9µM, FMDV inh inconclusive (no result: AmpC no deterg, AmpC detergent)
COc1cc(/C=N/n2c(-c3ccc4c(c3)NC(=O)CO4)csc2=Nc2cccc(C)c2)ccc1O	HCV inhibitor 7.08µM, HCMV antiviral -96.5, FMDV inh inconclusive
CCC(CO)Oc1cc(NC(=O)c2ccccc2)c2ncn(C(C)C)c2c1 (stereo unspecified)	HCV inhibitor inconclusive
Cc1c(C(=O)NCc2ccc(Cl)c(Cl)c2)sc(=O)n1Cc1ccc(S(C)(=O)=O)cc1	HCMV antiviral -80, FMDV inh 35µM (no result: AmpC no deterg, HCV inhibitor, AmpC detergent)
CN(Cc1ccccc1)C(=O)c1ccc(NC(=O)Cc2cccc(NC(=O)C3CCN(C(=O)C4CCC4)CC3)c2)cc1	none
CC(=O)c1ccc(N2CCN(CC(O)COC(c3ccccc3)c3ccccc3C)CC2)cc1 (stereo unspecified)	HCV inhibitor 11µM, AmpC detergent inconclusive
CC(C)(C)c1ccc(NC(=S)NCc2cccnc2)cc1	HCV inhibitor 31.6µM
Cc1cccc(CN2C(=O)c3ccccc3Sc3ccc(C(=O)N4CCCC4)cc32)c1	none (no result: AmpC no deterg, HCV inhibitor)
COC(=O)c1c(C(=O)OC)c2ccccn2c1C(=O)c1ccc([N+](=O)[O-])cc1	HCMV antiviral -101.9, FMDV inh inconclusive
Cc1ccc(S(=O)(=O)C(c2ccccc2)c2c(C)noc2C)cc1 (stereo unspecified)	AmpC detergent inconclusive, HCMV antiviral -72.1
CN1CCN(c2ccc(NC(=O)c3cccc(OCc4ccccc4)c3)cc2)CC1	HCV inhibitor 25.1µM
COc1cc(N=Nc2cccc(S(N)(=O)=O)c2)c2ccccc2c1N	HCV inhibitor inconclusive, HCMV antiviral -65.5, FMDV inh inconclusive
Cc1ccccc1OCCn1c(=N)n(C(C)C)c2ccccc21	HCMV antiviral -68.9, FMDV inh inconclusive (no result: AmpC no deterg, HCV inhibitor)
C=C1C(=O)CC2=C1[C@](Cc1ccc(F)cc1)(C(=O)OC)N(C(=O)c1ccccc1)C2	FMDV inh inconclusive (no result: AmpC no deterg, HCV inhibitor, AmpC detergent)
CCOC(=O)c1ccc(NC(=O)c2cccc(S(=O)(=O)N3CCN(C(C)=O)CC3)c2)cc1	HCV inhibitor 10µM
Cc1ncc2c(c1CNC(=O)c1ccc3c(c1)OCO3)CCN(C(=O)c1csc3c1CCCC3)C2	none (no result: AmpC no deterg, HCV inhibitor, AmpC detergent, HCMV antiviral)
O=C(Cc1ccc(-c2ccccc2)cc1)NNC(=S)NCc1ccco1	HCV inhibitor 11µM
O=C(O)CC1(CC(=O)N2CCC(C(=O)O)CC2)CCCC1	AmpC detergent 44.7µM
COc1ccc(CC(N)c2csc(NC(=O)C(c3ccccc3)c3ccccc3)n2)cc1 (stereo unspecified)	HCMV antiviral -65 (no result: AmpC no deterg, HCV inhibitor, AmpC detergent)
Cc1cc(C(=O)OCc2nnc(-c3ccccc3)o2)c(C)n1-c1ccccc1	HCV inhibitor 14µM, AmpC detergent inconclusive, FMDV inh inconclusive
CCCNC(=O)c1oc2ccc3c(c2c1C)C(=O)CC(C)(C)O3	HCV inhibitor 10µM
Cc1ccccc1-c1noc(-c2ccc(N3CCOCC3)c([N+](=O)[O-])c2)n1	none (no result: AmpC no deterg, HCV inhibitor)
COC1=C(C)C(=O)C2=C(C1=O)C1C3CC4=C(C(=O)C(OC)=C(C)C4=O)C(CNC(=O)C(C)=O)N3C(C#N)C(C2)N1C (stereo unspecified)	HCV inhibitor inconclusive, HCMV antiviral -97, FMDV inh inconclusive (no result: AmpC no deterg, AmpC detergent)
COc1ccc(C(=O)Oc2c(CN3CCOCC3)cc(Cl)c3cccnc23)cc1OC	none (no result: AmpC no deterg, AmpC detergent)
CC(C)(C)n1nc(C2CC2)cc1NC(=O)Nc1ccccc1	none (no result: AmpC no deterg, HCV inhibitor, AmpC detergent, FMDV inh)
CNc1nc2cnc(Nc3cccc(F)c3)cc2n1-c1cccc(C(F)(F)F)c1	none (no result: AmpC no deterg, HCV inhibitor, AmpC detergent, FMDV inh)
COc1cccc(-c2cncnc2NCCc2cnc[nH]2)c1	none (no result: AmpC no deterg, HCV inhibitor, AmpC detergent, HCMV antiviral)
Cn1cnc2cnc(Nc3ccc(F)c(Cl)c3)cc21	none (no result: AmpC no deterg, HCV inhibitor, AmpC detergent, FMDV inh)
COc1cc(NC(=O)COc2ccc(-n3cnnn3)cc2)cc(OC)c1OC	HCV inhibitor 11µM, FMDV inh inconclusive (no result: AmpC detergent)
COc1ccc(-c2csc(NC(=O)C3CCN(c4ncnc5sc(C)c(C)c45)CC3)n2)cc1OC	HCV inhibitor 2.51µM, HCMV antiviral -99.5, FMDV inh 8.91µM
O=C(CSc1nnc(-c2ccc(C(F)(F)F)cn2)o1)Nc1ccccc1Cl	none
CCN(CC)c1ccc(/C=N/NC(=O)c2ccc([N+](=O)[O-])cc2)cc1	none
COc1ccc(-n2nc(C(=O)N3CCN(c4cccc(C)c4C)CC3)c3c4ccccc4n(C)c3c2=O)cc1Cl	none (no result: AmpC no deterg, HCV inhibitor)
CCOc1ccc(OCC)c(NC(=O)c2cnc(SC)nc2-c2ccccc2)c1	FMDV inh inconclusive (no result: AmpC no deterg, HCV inhibitor)
O=C(O)COc1ccc(/C=C/c2ccc3cccc([N+](=O)[O-])c3n2)cc1	none
O=C(CSc1ccsc1[N+](=O)[O-])N1CCN(c2ccccn2)CC1	HCMV antiviral -68
Cc1ccccc1NC(=O)Cn1c(=O)n(Cc2ccc3c(c2)OCO3)c(=O)c2ccccc21	HCMV antiviral -61 (no result: AmpC no deterg, HCV inhibitor)
Cc1ccc(Sc2c(C=O)c3ccccc3n2C)cc1	HCV inhibitor 11µM, HCMV antiviral -91, FMDV inh inconclusive
COc1ccccc1CN1CC(C(=O)N2CCC(OC)CC2)CCC1=O (stereo unspecified)	HCMV antiviral -63.7
Cc1nn(Cc2c(F)c(F)c(F)c(F)c2F)c(C)c1NC(=O)c1ccc(COc2ccccc2Cl)o1	HCV inhibitor 15.8µM, HCMV antiviral -65.9
COc1ccc(NC(=O)C2Cc3c(-c4ccc(Cl)cc4)ccnc3O2)cc1OC (stereo unspecified)	HCMV antiviral -78.4, FMDV inh inconclusive (no result: AmpC no deterg, HCV inhibitor, AmpC detergent)
CS(=O)(=O)c1ccc(Cl)c(NC(=O)C2CCCCN2S(=O)(=O)c2ccccc2)c1 (stereo unspecified)	none
COc1ccc(S(=O)(=O)N2CCOCC2)cc1C(=O)Nc1ccc(N2CCCCCC2)cc1	HCV inhibitor 14.1µM, HCMV antiviral inconclusive (no result: AmpC no deterg, AmpC detergent)
C(=C\c1ccc2ccccc2n1)/c1ccccc1	none

Bioassay records (PubChem)
